Source: the supplement of paper PMC11732987, “Enantioselective OTUD7B fragment discovery through chemoproteomics screening and high-throughput optimisation” (Communications Chemistry, 2025)

Experiments:
Experiment in all cases: log2 ratio of Biotin-Ahx-Ub-VS probe labelling (fragment/DMSO); higher = less target engagement (more negative = stronger competition), active = hit call of the paper (q ≤ 0.05, log2 ratio ≤ -1)
Conditions in all cases: compound concentration: 200 uM; treatment time: 3 h
[1] = target: USP34 (UniProt Q70CQ2)
Chain of USP34 (Q70CQ2 whole entry, the tested form may be a part): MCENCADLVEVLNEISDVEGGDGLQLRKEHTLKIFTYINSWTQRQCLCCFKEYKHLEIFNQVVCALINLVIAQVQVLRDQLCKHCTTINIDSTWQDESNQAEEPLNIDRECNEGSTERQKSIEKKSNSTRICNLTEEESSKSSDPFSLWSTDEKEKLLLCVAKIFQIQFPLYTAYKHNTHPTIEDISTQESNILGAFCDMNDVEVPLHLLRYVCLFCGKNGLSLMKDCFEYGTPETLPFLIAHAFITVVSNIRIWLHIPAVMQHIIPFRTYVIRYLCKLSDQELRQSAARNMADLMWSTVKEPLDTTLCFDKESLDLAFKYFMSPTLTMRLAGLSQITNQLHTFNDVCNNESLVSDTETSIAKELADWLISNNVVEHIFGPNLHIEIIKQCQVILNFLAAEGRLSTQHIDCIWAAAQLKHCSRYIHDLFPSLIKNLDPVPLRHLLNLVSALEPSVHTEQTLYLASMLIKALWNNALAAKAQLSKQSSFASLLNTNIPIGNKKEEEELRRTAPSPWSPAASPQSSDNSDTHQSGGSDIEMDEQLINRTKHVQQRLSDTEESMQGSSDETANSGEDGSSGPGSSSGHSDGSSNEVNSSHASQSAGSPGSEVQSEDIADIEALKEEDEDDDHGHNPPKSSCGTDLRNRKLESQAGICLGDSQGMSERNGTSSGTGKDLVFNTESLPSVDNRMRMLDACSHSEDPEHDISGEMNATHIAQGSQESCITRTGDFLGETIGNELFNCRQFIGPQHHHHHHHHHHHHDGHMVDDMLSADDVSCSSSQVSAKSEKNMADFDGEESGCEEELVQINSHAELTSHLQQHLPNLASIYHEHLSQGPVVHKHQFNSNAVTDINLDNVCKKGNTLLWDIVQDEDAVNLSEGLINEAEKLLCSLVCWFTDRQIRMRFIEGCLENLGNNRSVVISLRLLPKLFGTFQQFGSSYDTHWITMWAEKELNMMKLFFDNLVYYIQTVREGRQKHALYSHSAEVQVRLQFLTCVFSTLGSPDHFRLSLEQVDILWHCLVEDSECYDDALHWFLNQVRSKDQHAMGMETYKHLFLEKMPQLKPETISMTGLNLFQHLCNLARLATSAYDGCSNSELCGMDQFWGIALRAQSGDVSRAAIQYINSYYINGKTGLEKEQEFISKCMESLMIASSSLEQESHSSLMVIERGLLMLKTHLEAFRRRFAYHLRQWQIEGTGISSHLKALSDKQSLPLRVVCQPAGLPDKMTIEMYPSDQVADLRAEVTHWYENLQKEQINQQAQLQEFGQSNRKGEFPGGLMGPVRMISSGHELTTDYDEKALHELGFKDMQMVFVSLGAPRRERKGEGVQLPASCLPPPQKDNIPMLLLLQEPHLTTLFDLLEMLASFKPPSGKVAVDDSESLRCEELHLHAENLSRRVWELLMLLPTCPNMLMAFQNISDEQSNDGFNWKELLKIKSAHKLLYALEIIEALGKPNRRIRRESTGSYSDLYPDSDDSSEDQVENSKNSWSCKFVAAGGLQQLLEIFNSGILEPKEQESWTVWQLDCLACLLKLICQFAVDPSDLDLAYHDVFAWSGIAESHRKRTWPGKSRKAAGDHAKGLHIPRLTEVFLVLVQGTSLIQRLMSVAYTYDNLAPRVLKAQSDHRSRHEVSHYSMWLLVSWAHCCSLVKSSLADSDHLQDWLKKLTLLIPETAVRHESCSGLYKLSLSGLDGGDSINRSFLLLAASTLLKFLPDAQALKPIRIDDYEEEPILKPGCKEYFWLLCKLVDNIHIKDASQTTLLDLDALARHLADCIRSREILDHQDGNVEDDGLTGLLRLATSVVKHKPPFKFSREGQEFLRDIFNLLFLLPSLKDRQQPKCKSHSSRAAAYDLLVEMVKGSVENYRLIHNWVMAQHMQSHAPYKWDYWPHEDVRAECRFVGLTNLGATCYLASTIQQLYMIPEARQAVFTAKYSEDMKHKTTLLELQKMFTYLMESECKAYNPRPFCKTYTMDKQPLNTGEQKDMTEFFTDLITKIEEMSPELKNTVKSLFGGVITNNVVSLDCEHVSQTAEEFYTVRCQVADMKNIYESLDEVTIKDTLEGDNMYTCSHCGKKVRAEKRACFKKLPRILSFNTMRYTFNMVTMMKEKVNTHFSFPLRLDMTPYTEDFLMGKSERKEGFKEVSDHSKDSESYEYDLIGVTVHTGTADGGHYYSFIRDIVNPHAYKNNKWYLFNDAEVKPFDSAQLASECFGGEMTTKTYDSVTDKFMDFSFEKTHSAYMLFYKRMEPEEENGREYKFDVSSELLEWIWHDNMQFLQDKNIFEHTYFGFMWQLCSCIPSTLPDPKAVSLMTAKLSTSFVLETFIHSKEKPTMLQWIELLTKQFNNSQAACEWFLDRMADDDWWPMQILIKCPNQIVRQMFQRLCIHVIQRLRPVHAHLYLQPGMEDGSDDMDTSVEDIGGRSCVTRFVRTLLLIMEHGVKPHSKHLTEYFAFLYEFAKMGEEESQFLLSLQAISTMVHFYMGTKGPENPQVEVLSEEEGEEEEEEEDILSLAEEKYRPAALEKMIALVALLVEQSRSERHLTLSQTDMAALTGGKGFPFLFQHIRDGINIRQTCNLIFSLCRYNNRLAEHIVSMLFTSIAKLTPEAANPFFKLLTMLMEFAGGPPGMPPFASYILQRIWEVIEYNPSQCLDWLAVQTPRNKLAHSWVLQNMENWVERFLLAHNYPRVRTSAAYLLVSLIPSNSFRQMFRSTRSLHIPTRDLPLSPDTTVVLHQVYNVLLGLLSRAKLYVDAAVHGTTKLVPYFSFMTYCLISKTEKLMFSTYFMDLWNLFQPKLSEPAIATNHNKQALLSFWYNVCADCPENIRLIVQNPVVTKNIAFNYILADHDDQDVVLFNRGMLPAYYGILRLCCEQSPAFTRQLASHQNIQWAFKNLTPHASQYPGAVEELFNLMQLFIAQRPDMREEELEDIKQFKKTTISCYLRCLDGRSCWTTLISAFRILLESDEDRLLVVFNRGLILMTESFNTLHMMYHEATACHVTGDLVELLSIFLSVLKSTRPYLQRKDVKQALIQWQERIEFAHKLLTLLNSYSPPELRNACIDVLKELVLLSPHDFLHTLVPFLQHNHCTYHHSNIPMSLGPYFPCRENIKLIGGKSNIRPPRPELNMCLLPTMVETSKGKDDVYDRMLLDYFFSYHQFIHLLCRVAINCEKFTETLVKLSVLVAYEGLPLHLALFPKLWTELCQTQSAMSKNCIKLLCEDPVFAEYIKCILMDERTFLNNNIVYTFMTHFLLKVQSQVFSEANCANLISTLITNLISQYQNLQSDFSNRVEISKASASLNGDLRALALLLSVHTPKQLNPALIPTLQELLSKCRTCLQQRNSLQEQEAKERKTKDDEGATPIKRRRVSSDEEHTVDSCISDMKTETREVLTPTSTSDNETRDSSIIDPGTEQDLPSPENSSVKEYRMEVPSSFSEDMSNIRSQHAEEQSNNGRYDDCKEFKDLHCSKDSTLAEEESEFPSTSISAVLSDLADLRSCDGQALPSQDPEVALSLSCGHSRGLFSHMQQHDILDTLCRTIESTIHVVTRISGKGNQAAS
Summary of the method: (§1)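 HEK293T lysate in Tris/CHAPS/IGEPAL buffer with protease inhibitors (495 µg per sample) was given fragment at 200 µM or vehicle for 3 h, in triplicate. It then received Biotin-Ahx-Ub-VS at 0.5 µM final for 1 h. Labelled DUBs were NeutrAvidin-enriched, digested with LysC and trypsin, and run by diaPASEF LC-MS/MS. Values are average log2 fragment/vehicle ratios by unpaired t-test on global-median-normalised Spectronaut quantities of proteins with ≥2 unique peptides.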

[2] = target: T1, USP36 (UniProt Q9P275)
T1 sequence (whole entry): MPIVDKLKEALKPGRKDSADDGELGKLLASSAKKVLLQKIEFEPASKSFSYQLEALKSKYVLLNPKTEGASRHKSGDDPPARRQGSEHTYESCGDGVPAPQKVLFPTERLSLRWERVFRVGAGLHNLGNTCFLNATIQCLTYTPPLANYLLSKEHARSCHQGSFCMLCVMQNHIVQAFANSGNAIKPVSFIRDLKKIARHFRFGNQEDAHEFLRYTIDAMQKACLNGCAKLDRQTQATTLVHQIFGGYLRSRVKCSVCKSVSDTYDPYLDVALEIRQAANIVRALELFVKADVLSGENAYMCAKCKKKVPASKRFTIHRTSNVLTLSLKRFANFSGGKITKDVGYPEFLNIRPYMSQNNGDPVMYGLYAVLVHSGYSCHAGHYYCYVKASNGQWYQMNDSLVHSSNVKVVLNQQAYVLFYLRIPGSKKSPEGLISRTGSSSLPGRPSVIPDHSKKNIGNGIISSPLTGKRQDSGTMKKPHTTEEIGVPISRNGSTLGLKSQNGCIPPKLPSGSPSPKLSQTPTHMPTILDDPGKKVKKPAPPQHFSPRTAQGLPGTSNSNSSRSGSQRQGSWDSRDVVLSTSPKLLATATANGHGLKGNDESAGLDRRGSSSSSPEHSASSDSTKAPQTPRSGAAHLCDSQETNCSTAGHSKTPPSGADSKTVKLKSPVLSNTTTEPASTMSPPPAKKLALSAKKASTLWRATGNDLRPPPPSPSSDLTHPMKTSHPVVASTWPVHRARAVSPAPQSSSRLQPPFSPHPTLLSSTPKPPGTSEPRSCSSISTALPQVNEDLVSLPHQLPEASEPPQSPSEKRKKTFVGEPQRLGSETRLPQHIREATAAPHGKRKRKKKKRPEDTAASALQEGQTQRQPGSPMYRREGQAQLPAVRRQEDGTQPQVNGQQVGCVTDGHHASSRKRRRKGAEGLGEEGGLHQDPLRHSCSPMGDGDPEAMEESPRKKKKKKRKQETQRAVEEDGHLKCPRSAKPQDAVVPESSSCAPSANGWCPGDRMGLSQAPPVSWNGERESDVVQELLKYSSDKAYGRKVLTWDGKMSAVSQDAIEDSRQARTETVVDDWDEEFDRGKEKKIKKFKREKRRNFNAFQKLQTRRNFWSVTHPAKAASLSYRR
Summary of the method: as §1

[3] = target: T2, USP38 (UniProt Q8NB14)
T2 sequence (whole entry): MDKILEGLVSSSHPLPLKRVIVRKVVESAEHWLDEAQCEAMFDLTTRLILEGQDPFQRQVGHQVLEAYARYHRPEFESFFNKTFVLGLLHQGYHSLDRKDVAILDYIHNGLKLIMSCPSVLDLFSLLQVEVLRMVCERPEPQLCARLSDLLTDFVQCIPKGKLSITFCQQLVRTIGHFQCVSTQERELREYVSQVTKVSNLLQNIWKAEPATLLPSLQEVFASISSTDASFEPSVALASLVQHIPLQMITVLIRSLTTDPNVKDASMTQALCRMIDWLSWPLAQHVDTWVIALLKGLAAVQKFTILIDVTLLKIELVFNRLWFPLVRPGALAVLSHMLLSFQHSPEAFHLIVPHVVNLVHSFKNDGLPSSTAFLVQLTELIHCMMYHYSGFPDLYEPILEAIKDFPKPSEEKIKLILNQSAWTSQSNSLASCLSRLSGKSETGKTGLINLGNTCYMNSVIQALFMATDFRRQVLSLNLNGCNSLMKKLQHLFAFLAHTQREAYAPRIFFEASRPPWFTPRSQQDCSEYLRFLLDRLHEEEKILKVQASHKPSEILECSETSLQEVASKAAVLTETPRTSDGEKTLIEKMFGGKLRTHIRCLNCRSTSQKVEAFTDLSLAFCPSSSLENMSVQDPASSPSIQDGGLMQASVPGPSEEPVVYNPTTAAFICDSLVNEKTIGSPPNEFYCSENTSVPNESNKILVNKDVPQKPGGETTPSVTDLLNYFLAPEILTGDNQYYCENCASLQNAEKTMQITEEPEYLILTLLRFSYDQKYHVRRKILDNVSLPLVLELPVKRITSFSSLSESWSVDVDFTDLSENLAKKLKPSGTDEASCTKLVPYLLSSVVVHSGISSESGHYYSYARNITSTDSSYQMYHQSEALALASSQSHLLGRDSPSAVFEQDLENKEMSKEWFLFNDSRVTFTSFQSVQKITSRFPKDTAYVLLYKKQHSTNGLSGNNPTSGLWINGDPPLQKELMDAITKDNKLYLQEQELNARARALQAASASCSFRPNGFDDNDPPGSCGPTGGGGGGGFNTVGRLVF
Summary of the method: as §1

[4] = target: T3, USP39 (UniProt Q53GS9)
T3 sequence (whole entry): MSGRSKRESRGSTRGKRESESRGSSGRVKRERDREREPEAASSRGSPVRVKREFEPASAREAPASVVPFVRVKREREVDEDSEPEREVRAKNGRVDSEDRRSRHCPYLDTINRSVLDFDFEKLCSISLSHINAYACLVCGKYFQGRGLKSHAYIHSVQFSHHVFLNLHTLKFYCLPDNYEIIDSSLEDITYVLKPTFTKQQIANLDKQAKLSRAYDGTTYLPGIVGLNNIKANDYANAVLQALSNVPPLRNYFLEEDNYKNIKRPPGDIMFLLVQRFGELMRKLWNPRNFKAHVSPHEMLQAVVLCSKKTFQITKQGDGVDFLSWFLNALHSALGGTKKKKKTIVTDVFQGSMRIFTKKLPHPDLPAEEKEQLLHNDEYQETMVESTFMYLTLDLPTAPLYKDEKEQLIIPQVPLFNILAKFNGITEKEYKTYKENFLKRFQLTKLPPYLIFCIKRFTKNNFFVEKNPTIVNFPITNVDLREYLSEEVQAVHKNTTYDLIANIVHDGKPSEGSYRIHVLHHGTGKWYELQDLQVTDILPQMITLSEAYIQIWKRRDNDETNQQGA
Summary of the method: as §1

[5] = target: T4, USP4 (UniProt Q13107)
T4 sequence (whole entry): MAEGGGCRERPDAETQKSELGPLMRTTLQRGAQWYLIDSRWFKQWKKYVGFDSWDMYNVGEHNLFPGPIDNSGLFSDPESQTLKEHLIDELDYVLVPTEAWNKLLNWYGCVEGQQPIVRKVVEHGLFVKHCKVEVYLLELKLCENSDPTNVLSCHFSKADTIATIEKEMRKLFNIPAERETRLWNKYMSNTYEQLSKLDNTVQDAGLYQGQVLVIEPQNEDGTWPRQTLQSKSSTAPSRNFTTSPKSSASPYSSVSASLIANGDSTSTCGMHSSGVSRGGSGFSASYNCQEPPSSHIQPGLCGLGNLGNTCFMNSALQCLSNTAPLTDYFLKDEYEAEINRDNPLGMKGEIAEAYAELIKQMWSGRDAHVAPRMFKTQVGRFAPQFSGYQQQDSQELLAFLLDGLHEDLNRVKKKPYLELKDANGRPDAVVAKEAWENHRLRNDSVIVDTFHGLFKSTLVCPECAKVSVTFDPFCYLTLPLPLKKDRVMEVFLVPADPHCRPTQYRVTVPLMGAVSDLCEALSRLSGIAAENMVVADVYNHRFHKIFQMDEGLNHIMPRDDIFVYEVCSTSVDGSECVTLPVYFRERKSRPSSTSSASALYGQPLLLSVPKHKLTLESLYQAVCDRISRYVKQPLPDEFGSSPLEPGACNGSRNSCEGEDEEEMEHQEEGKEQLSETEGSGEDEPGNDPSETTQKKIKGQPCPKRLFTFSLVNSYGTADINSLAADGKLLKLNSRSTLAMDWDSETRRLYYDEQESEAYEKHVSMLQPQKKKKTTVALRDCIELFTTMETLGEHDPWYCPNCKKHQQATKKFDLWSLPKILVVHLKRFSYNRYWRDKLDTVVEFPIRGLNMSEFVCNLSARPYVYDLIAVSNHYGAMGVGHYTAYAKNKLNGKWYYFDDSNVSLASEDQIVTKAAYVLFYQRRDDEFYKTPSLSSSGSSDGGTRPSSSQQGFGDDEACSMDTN
Summary of the method: as §1

Measured: log2 ratio of Biotin-Ahx-Ub-VS probe labelling

O=C(CCl)NC1CCCCNC1=O (stereo not given)
inactive: [1] -0.126 | [2] -0.314 | [3] -0.0226 | [4] 0.0502 | [5] -0.25
